# Screens from PubChem BioAssay.
# This is a sample that favours compounds with a hit; in the whole collection about 3.5% have one here.
# TEAD-YAP inh: TEAD-YAP interaction inhibition; HEK-TIYL cells, TEAD-Gal4/YAP UAS-luciferase luminescence; inhibition, % at 9.12 µM; hit rate 1.4% among 640,000; AID 1259422; in the data active = inhibition above about 32%
# MITF primary: inhibitors of human MITF; O75030; inhibition, % at 2.6 µM; AlphaScreen MITF homodimerization, bead proximity signal; hit rate 0.91% among 650,000; in the data active = inhibition above about 50%
# FBW7 act: activators of human E3 ligase FBW7; hit rate 0.13% among 650,000; normalized activity (activation), % at 26.1 µM; AlphaScreen FBW7–phospho-cyclin E peptide binding, activator screen; in the data active = normalized activity above about 1.9%;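 note: purified mutant Fbw7 with reduced substrate affinity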
# Target sequence (Q969H0 whole entry, looked up): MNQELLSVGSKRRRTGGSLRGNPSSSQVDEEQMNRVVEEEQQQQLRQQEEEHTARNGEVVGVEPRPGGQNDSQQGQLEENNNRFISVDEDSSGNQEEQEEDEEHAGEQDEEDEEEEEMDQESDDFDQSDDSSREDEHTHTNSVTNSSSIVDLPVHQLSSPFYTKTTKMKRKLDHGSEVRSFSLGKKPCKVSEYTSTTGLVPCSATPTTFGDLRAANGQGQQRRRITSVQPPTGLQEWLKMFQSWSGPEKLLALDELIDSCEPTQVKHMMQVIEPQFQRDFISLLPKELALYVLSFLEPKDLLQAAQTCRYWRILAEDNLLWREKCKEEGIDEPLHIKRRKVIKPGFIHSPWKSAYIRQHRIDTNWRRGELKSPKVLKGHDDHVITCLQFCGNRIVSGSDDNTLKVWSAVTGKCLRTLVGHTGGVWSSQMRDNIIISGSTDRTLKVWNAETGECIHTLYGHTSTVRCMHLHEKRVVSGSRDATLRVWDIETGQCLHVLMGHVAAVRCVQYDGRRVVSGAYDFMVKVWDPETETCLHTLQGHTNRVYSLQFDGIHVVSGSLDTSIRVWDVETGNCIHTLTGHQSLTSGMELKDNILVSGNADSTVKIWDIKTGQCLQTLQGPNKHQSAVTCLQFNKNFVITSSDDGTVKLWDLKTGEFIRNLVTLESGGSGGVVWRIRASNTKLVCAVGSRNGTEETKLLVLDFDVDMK
# GPR151 activ: activates the human receptor GPR151; activation, % at 11.2 µM; AID 1508602; PathHunter beta-arrestin GPR151 cells, luminescence; hit rate 1% among 650,000; in the data active = activation above about 4.9%
# MITF confirm: confirmation of human MITF inhibitors; shares compounds with MITF primary; AlphaScreen MITF homodimerization, biotin/His-MITF beads; inhibition, % at 2.6 µM; hit rate 16% among 4,700; AID 1259372;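 active = inhibition above a cutoff derived from the DMSO control wells, cut at about 28% in these data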;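 note: inhibitors lower the bead chemiluminescence by keeping MITF from dimerizing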
# AlphaScreen DR: AlphaScreen optical interference, dose response counter-screen; shares compounds with MITF primary; IC50, µM; AlphaScreen optical interference counterscreen, cell-free; hit rate 6% among 480; AID 1259373; call rule not given here
# AS interf ctr: optically interferes with AlphaScreen signal. shares compounds with MITF primary. LysRS AlphaScreen counterscreen, signal interference, triplicate. inhibition, % at 2.6 µM. hit rate 7.6% among 4,700. AID 1259376;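 active = inhibition above a cutoff derived from the DMSO control wells, cut at about 30% in these data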
# Hits are given with their value; . = inactive; / = not tested or not shown.
SMILES,TEAD-YAP inh,MITF primary,FBW7 act,GPR151 activ,MITF confirm,AS interf ctr,others
CCOC(=O)c1ccc(SCC2CCCO2)c([N+](=O)[O-])c1 (stereo unspecified),.,.,.,.,/,/,
Brc1ccc(-c2c[n+]3c(n2-c2ccccc2)SCC3)cc1,.,.,.,.,/,/,
CC(C)[C@H]1NC(=O)[C@H]2CN(C(=O)NC3CCCCC3)CCN2C1=O,.,75.9,.,.,71.7,.,AlphaScreen DR=.
Cc1cc(C)n(CCCNCC(O)COc2ccc(C(=O)c3ccccc3)cc2)n1 (stereo unspecified),.,60,.,.,.,.,
CCOC(=O)C1C(=O)CC(C)(O)C(C(=O)OCC)C1c1ccc(CC)cc1 (stereo unspecified),.,.,.,.,/,/,
CN(C)c1nc2nonc2nc1N(C)Cc1cnc2ccccn12,.,.,.,.,/,/,
COC(=O)c1ccccc1NC(=O)CCS(=O)(=O)c1ccc(OC)cc1,.,.,.,.,/,/,
COc1cccc(CN2CCN(C(=O)c3ccncc3)CC2)c1OC,.,83,.,.,.,.,
Fc1cccc(F)c1CNCC1NCCc2ccccc21 (stereo unspecified),.,78,.,.,.,.,
NC(=O)COc1ccc2c(C(F)(F)F)cc(=O)oc2c1,.,54,.,.,.,.,
CSc1ccc(CN2CCN(S(=O)(=O)Cc3ccccc3)CC2)cc1,.,72.1,.,.,.,.,
O=C(Nc1cccc(-c2nc3ccccc3s2)c1)c1ccccc1,.,.,.,.,/,/,
Cc1ccc2nc(Nc3ccccc3)c3nncn3c2c1,.,.,.,.,/,/,
COc1ccc(S(=O)(=O)Nc2ccc(NC(C)=O)cc2)cc1Cl,.,.,.,.,/,/,
COc1ccc(CN2CCN(Cc3cccc(C)c3)CC2)c(OC)c1,.,68.8,.,.,.,.,
Cc1cc(OCCNCCN)ccc1C(C)C,.,.,.,.,/,/,
COC(=O)C1=CN(Cc2ccc(F)cc2)C=C(C(=O)OC)C1c1ccc(Cl)c([N+](=O)[O-])c1,.,.,.,.,/,/,
Cc1ccc(-c2nnc3sc(NC(=O)C(C)C)nn23)cc1,.,.,.,.,/,/,
CCCOC(=O)C(C)Nc1n[nH]c(=S)[nH]c1=O (stereo unspecified),.,55,.,.,.,.,
CO/N=C(/C(=O)N[C@@H]1C(=O)N2C(C(=O)O)=C(COC(C)=O)CS[C@H]12)c1csc(N)n1,.,.,.,.,/,/,
Cc1cccc(C(=O)Nc2cccc(-c3nc4ccccc4s3)c2)c1,.,.,.,.,/,/,
COc1cc(NC(=O)c2nn3c(c2Cl)NC(c2ccccc2)CC3C(F)(F)F)cc([N+](=O)[O-])c1 (stereo unspecified),.,.,.,.,/,/,
C=CCn1c(N2CCC(C(=O)Nc3ncn[nH]3)CC2)nc2ccccc21,.,.,.,.,/,/,
COc1cccc(C(=O)N2CCN(c3ccc(F)cc3)CC2)c1OC,.,.,.,.,/,/,
O=C(NC(=S)Nc1ccc2[nH]c(=O)[nH]c2c1)c1ccccc1Cl,.,99,.,.,.,.,
SMILES,TEAD-YAP inh,MITF primary,FBW7 act,GPR151 activ,MITF confirm,AS interf ctr,others
CCc1nnc(SCC(=O)N2c3ccccc3Sc3ccccc32)n1N,.,.,.,.,/,/,
Fc1cccc(CN2CCN(C3CCCCC3)CC2)c1,.,72.3,.,.,.,.,
CCOC(=O)N1CCN(CC(=O)N2c3ccccc3Sc3ccccc32)CC1,.,53,.,.,.,.,
CCC1(C)Cc2c(sc3nn[nH]c(=O)c23)CO1 (stereo unspecified),.,94,.,.,.,.,
O=S(=O)(Cc1ccccc1)N1CCN(C2CCN(Cc3ccccc3)CC2)CC1,.,65.3,.,.,.,.,
COc1cc(CN2CCN(Cc3ccccc3[N+](=O)[O-])CC2)cc(OC)c1O,.,60,.,.,.,.,
CCN(CC)c1nc(NCCc2ccc(O)cc2)nc(N2CCN(c3ccccn3)CC2)n1,.,.,.,.,/,/,
Cc1ccc(/C=N/NC(=O)CCN2CCN(C)CC2)cc1,.,54,.,.,.,.,
O=C(Nc1ccc(NC(=O)c2cccc(S(=O)(=O)N3CCCCCC3)c2)cc1)c1ccccc1,.,.,.,.,/,/,
O=C(CN1CCCCCC1)Nc1ccc(N2CCCC2)cc1,.,53,.,.,.,.,
COc1cccc(OC)c1OCCCCN1CCCC1,.,52.5,.,.,.,.,
O=C(c1cccc(Cl)c1)N1CCN(C2CCCC2)CC1,.,52.7,.,.,.,.,
COc1cccc(C(=O)N2CCN(Cc3c[nH]c4ccccc34)CC2)c1,.,72.9,.,.,.,.,
O=C(CNCc1ccccc1Cl)Nc1ccccc1N1CCOCC1,.,62.0,.,.,.,.,
Oc1ccc(N2CCN(CC(O)COCc3ccccc3Cl)CC2)cc1 (stereo unspecified),.,56.0,.,.,.,.,
CCN1CCN(Cc2cccc(Oc3ccccc3)c2)CC1,.,66.4,.,.,.,.,
